# Test results: PMC12136788
# Positions count from the first letter of the chain named. Whole data set: some 24,000 sequences, median “enrichment r” near 0.99, cut for the highest 2% near 3.7. The sample holds the highest values, similar sequences and a random draw of the others, so the mix is not that of the screen.
# B1: chr4:142145789:142145790:+_ENSG00000109445_ENST00000262990|hu_hu|FALSE|FALSE (ssRNA)
# RNA: GGGAGUUCUACAGUCCGACGAUCACACUGUGCACAAAUUGGUAACUUCUGUACAGAAUUACAAAAGUAGCAAAAUGCUCUAUUCUUCUGCCGCCUCUGACACUUGUCACAUUCCAUUGAGGCAUUACAUGGAUGUUUAGCUAACAACAGAGGAUUGAGCAUCA
# B2: chr11:101919151:101919152:-_ENSMUSG00000017314_ENSMUST00000017458|mus_mus|motif|central (ssRNA)
# RNA: GGGAGUUCUACAGUCCGACGAUCAAAUGAGAUUCCUAAUAUAAUAAAUAUAUUUCUAGCAUUUGUAAUAAAUAUUCUGUCGGUUCUCCCUCCCUCCCCUUCUCUAGGAUAUGGGCACACAGUGGUUCAGGGACAAGCUUGGGCCAACAGAGGAUUGAGCAUCA
# B3: chr17:56552419:56552420:-_ENSMUSG00000013236_ENSMUST00000086828|mus_mus|mus_mus_mus_hu_False|28_68 (ssRNA)
# RNA: GGGAGUUCUACAGUCCGACGAUCAAAAAAUACACUAUUUAAAAAAAAUGAAAUGUCACGGGAUACAAAAAAAUAUAGAGUUUUAAAAGAAAGCUGGAUUCUGGUCCUUGCCAAAAGUCCCCAGGCUGCAGAGCGGGGAGGAGCCAACAGAGGAUUGAGCAUCA
# B4: chr17:56552419:56552420:-_ENSMUSG00000013236_ENSMUST00000086828|mus_mus|mus_mus_mus_hu_False|48_68 (ssRNA)
# RNA: B3 RNA with G88A, G92A, C93U, U94A, G95A, U107C, U108A, A112C, A114G, A115U
# B5: chr17:56552419:56552420:-_ENSMUSG00000013236_ENSMUST00000086828|mus_mus|mus_mus_mus_hu_False|1_68 (ssRNA)
# RNA: B3 RNA with U107C, U108A, A112C, A114G, A115U, A138C, G139A, C143G
# B6: chr17:56552419:56552420:-_ENSMUSG00000013236_ENSMUST00000086828|mus_mus|mus_mus_mus_hu_False|68_88 (ssRNA)
# RNA: GGGAGUUCUACAGUCCGACGAUCAAAAAAUACACUAUUUAAAAAAAAAAGAAAAAAACGGGAUACAAAAAAAUAUAGAGUUUUAAAAGAAAGCUGGAUUCUGGUCCCAGCCCAGUGUCCCCAGGCUGCAGAGCGGGGAGGAGCCAACAGAGGAUUGAGCAUCA
# B7: chr17:56552419:56552420:-_ENSMUSG00000013236_ENSMUST00000086828|mus_mus|mus_mus_mus_hu_False|1_58 (ssRNA)
# RNA: GGGAGUUCUACAGUCCGACGAUCAAAAAAUACACUAUUUAAAAAAAAUGAAAUGUCACGGGAUACAGUUACACUGACACUAUUAAAAGAAAGCUGGAUUCUGGUCCCAGCCCAGUGUCCCCAGGCUGCAGAGCGGGGCAGAGGCAACAGAGGAUUGAGCAUCA
# B8: chr7:7679991:7679992:-_ENSG00000106399_ENST00000396682|hu_hu|hu_hu_hu_mus_False|68_68 (ssRNA)
# RNA: GGGAGUUCUACAGUCCGACGAUCUGGGAUGAAUCUUUUCCAGCUUCCCCACGAAGCACACGGGCCGGUCGAUGAAUUGUGGUAACAUGCUGGCGUUGACGCGCGCUUUGGGGAGCUGCAUUAUGUCCUCCAUGAUUCUGCCGCCAACAGAGGAUUGAGCAUCA
# B9: 76906679_76906799_897_3pUTR_ENSMUSG00000022010_ENSMUST00000022587|mouse|control|control (ssRNA)
# RNA: GGGAGUUCUACAGUCCGACGAUCUGGGGAGGGUUGAAAAGGCACAGAGCUCCUCGGGGUCAAUUAAACCAUUCCUCAGACAUCUGCCACGUUGCACAGGGCACAUCCCUGCUCACUCUCUGAUUAACCUUUAAUUCACUCAACCAACAGAGGAUUGAGCAUCA
# B10: 129354385_129360783_1558_CDS_ENSG00000056277_ENST00000370978|human|control|control (ssRNA)
# RNA: GGGAGUUCUACAGUCCGACGAUCAUGUUCAGCUUUCUCCUUGCUGGUCAAAAAUUGUAGUCUGCAUUUUGGGCAACGAUGAACUCCUUUUUUCUGAUGCUUCAUGUAAUGAUUCAUGUAGGGGGUUGCCAUUUUACUAACUUUCAACAGAGGAUUGAGCAUCA
# B11: chr2:219525992:219525993:+_ENSG00000074582_ENST00000359273|hu_mus|FALSE|FALSE (ssRNA)
# RNA: GGGAGUUCUACAGUCCGACGAUCGAUCCAUUUUCCCUGAUACCAAAUGAAGUGGUUUCCAGGGCUGGGGAUAAAUUCAAACUUGGUGGAGAUCCGGCCACUUUCAUGCUGAAGGUAUGAGGUUUCAACACUGAGGUGCUGAGUCAACAGAGGAUUGAGCAUCA
# B12: 156047189_156047309_678_CDS_ENSG00000254726_ENST00000532414|human|control|control (ssRNA)
# RNA: GGGAGUUCUACAGUCCGACGAUCGAUGGUUGCCCCUUUGGGGCCCACCACCAGCCCCACCACGCGGUAGGGCACCCGCACACGGAUGGUCACCUGGCCGGGCAGAGCAGGAGCCACACCAAAGGCGGCGCCUGACUUGUUGCGCAACAGAGGAUUGAGCAUCA
# B13: 107436344_107436464_280_CDS_ENSMUSG00000020721_ENSMUST00000106746|mouse|control|control (ssRNA)
# RNA: GGGAGUUCUACAGUCCGACGAUCGGCAAUUCUGUAAAGAAGACUCUCAAUUUUGAUGCGCUCAACCUCCACCGGGCACGGCCCUGUGAAGUCUGCCAUGGAGUACUGGCCAAGAGAGAGCAGGGCGUCGGUGCAGUGCUGGAGCAACAGAGGAUUGAGCAUCA
# B14: 139370288_139370408_1793_CDS_ENSG00000148396_ENST00000313050|human|control|control (ssRNA)
# RNA: GGGAGUUCUACAGUCCGACGAUCGGUUGAGGGCUGGGACACGCUGCCACGGUAAUUCUGGCUCACAGUGGUCUCGUCUGUUUCACCUCCUACGGGAGAAGAAUCGAUUUGCUUAAAAAAACUACCUGAAGCUUCAUCCUCGGGCAACAGAGGAUUGAGCAUCA
# B15: 15271559_15271679_6895_CDS_ENSG00000074181_ENST00000263388|human|control|control (ssRNA)
# RNA: GGGAGUUCUACAGUCCGACGAUCGGGAAGUGGCUGGGCAGGCAGUGCCCCAGUGGUGGUGGCCAUGGCCCCAGUGGCAGUGGCUGGGCUAGGCGUGGAUUCGGACCAGUCUGAGAGGGAGGGAGGUGAGGGGCUGGCCCAGUGCAACAGAGGAUUGAGCAUCA
# B16: 129698844_129698964_1004_3pUTR_ENSMUSG00000026349_ENSMUST00000027587|mouse|control|control (ssRNA)
# RNA: GGGAGUUCUACAGUCCGACGAUCCUGCUAGCACUGAUAAAUUAUCAGAUGCACGGCUAUCUUGAACAGAAGUACUUCCUGAAUUUAGAGGUAUUGGAGCAGGGAACGUUGAUGUUGAUGGUUUCUGAAAGCUUGGGUUGGCAGCAACAGAGGAUUGAGCAUCA
# B17: chr1:184247048:184247049:-_ENSMUSG00000047539_ENSMUST00000051431|mus_mus|FALSE|FALSE (ssRNA)
# RNA: GGGAGUUCUACAGUCCGACGAUCCUGGAGCUAGAGCCAUAUUCCAAUCUACUUCCUAUUCCGAAGUCGUUUGGAUUUCCUAAGAGAGUCUAUGGCUUCCGUUGCCUUCCGUCGUUUCCGAGGGGACUCCUCACUCUGCCCAGACAACAGAGGAUUGAGCAUCA
# B18: chr11:20101544:20101545:+_ENSMUSG00000020149_ENSMUST00000020358|mus_hu|FALSE|FALSE (ssRNA)
# RNA: GGGAGUUCUACAGUCCGACGAUCUGCCGCAGCCGCCGCCCUGACUCUCCGCGCCACGGGUAAUCGAAAGAAAGGAAUGAGAUAGGCUGUUCCGGGAGAGCAAACGUCUUCCCCUACUCCGUCCCCUAGAACACAAUCAGCAGCCAACAGAGGAUUGAGCAUCA
# B19: chr17:56552419:56552420:-_ENSMUSG00000013236_ENSMUST00000086828|mus_mus|mus_mus_mus_hu_False|18_68 (ssRNA)
# RNA: GGGAGUUCUACAGUCCGACGAUCAAAAAAUACACUAUUUAAAAAAAAUGAAAUGUCACGGGAUACAAAAAAAUAUAGAGUUUUAAAAGAAAGCUGGAUUCUGGUCCCAGCCCAGUGGCAGGCAGGGGCAGAGCGGGGAGGAGCCAACAGAGGAUUGAGCAUCA
# B20: chr17:56552419:56552420:-_ENSMUSG00000013236_ENSMUST00000086828|mus_mus|mus_mus_mus_hu_False|58_68 (ssRNA)
# RNA: B3 RNA with G77C, G79C, U81A, U107C, U108A, A112C, A114G, A115U
# B21: chr15:76910149:76910150:-_ENSMUSG00000033565_ENSMUST00000166610|mus_mus|FALSE|FALSE (ssRNA)
# RNA: GGGAGUUCUACAGUCCGACGAUCAAUGCUGACGGAGGGAAGUCAUGUCUCUUAGGGGAAAGGAUCAGCUCAUCACUCGCUAUAUAACGCAGCCAAACGGGCUGCCCAACAAGCACGCACACAAGAAAUACUGUUAACAGAAAACAACAGAGGAUUGAGCAUCA
# B22: chr17:56552419:56552420:-_ENSMUSG00000013236_ENSMUST00000086828|mus_mus|mus_mus_mus_hu_False|68_68 (ssRNA)
# RNA: B3 RNA with U107C, U108A, A112C, A114G, A115U
# Target: T1, UNK ZnF1-3 (human, UniProt Q9C0B0 31-174)
# T1 sequence: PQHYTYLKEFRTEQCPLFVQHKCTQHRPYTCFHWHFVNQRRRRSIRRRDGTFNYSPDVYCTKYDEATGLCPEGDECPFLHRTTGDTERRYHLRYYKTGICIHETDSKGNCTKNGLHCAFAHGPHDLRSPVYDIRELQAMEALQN
# Assay: nsRBNS (natural sequence RNA bind-n-seq); RBNS binding buffer (assumed for nsRBNS): 25 mM Tris pH 7.5, 150 mM KCl, 3 mM MgCl2, 0.01% Triton X-100, 500 ug/ml BSA, 20 U/ml SUPERase-In, 4 C; UNK is unkempt and MSI1 is Musashi-1; names of the RNAs are library labels; protein concentration not given here; high values mean tight binding
row,Binder,binding signal
1,B1,1.04 enrichment R
2,B2,3.58 enrichment R
3,B3,9.22 enrichment R
4,B4,8.41 enrichment R
5,B5,9.75 enrichment R
6,B6,16.7 enrichment R
7,B7,3.44 enrichment R
8,B8,0.493 enrichment R
9,B9,1.14 enrichment R
10,B10,0.531 enrichment R
11,B11,0.804 enrichment R
12,B12,0.73 enrichment R
13,B13,0.894 enrichment R
14,B14,0.768 enrichment R
15,B15,2.43 enrichment R
16,B16,1.96 enrichment R
17,B17,0.688 enrichment R
18,B18,1.67 enrichment R
19,B19,7.03 enrichment R
20,B20,11.3 enrichment R
21,B21,1.79 enrichment R
22,B22,7.63 enrichment R
